# Rows were chosen to be rich in hits. Some 2.8% of all compounds tested hit in one or more screens of this group.
# SENP8 block-1: SENP8 (human) protease inhibition; recombinant SENP8, Nedd8 substrate fluorescence; inhibition, % at 20 µM; 360,000 compounds, 0.64% hits; AID 602440; in the data active = inhibition mostly above about 40%, no sharp cut-off; inactive = mostly below about 27%
# Target sequence (Q96LD8 whole entry, looked up): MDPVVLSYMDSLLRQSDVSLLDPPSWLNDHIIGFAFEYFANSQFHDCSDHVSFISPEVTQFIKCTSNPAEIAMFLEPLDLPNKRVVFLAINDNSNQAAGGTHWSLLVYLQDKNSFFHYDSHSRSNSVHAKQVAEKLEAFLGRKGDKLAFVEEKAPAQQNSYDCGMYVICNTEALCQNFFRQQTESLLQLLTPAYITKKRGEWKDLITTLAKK
# Platelet DG rel: platelet dense granule release activity | human platelet-rich plasma, SFLLRN dense granule ATP release, luminescence | inhibition, %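 (compounds screened at 7.5 µM in platelet-rich plasma)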 | 300,000 compounds, 0.22% hits | AID 1663;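 active = mean replicate score, as percent of positive control, at or above 50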
# SENP6 block: inhibitors of human SENP6 protease; Q9GZR1; Recombinant SENP6 catalytic domain, aminoluciferin luminescence; inhibition, % at 10 µM; 330,000 compounds, 1.8% hits; AID 2599;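 active = inhibition above about 50% at the single tested dose, limit read from the data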
# SENP7 inh: blocks the human protease SENP7; Q9BQF6; recombinant SENP7, Z-RLRGG-aminoluciferin luminescence, 40 min; inhibition, % at 5 µM; 330,000 compounds, 1.5% hits; AID 434973;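 active = inhibition above about 50% at the single test dose, limit read from the data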
# Target sequence (Q9BQF6 706-1050 limits assumed): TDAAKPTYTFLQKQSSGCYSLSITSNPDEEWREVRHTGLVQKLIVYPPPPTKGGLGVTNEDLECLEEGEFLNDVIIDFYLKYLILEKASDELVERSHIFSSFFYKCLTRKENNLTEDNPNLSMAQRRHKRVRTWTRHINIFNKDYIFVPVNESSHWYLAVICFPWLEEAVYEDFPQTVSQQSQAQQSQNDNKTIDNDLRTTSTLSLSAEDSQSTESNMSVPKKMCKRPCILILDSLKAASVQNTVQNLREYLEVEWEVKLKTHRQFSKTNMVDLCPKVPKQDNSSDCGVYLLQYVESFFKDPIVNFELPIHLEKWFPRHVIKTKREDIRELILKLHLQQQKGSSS
# SENP8 block-2: SENP8 protease inhibition; inhibition, % at 10 µM; Q96LD8; 330,000 compounds, 1.2% hits; purified SENP8, Z-RLRGG-aminoluciferin cleavage, luminescence; in the data active = inhibition above about 50%
# HSP90 refold inh: HSP90 refolding inhibition in rabbit reticulocyte lysate; luciferase refolding luminescence, 3 h; inhibition, % at 5.6 µM; 290,000 compounds, 0.91% hits;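 active = inhibition above the screen-wide mean plus 3 SD, computed separately per campaign, cut at about 16% in these data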;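 also: inhibitors lower the luminescence because luciferase stays unfolded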
# SENP8 conf: SENP8 (human) inhibition, single concentration confirmation | shares compounds with SENP8 block-1 | purified SENP8, Nedd8-AMC/pro-Nedd8 cleavage fluorescence, 30 min | inhibition, % at 25 µM | 1,400 compounds, 15% hits | AID 624319; in the data active = inhibition mostly above about 39%, no sharp cut-off; inactive = mostly below about 34%
# Numbers stand for hits; n = inactive; x = no result shown.
SMILES,SENP8 block-1,Platelet DG rel,SENP6 block,SENP7 inh,SENP8 block-2,HSP90 refold inh,SENP8 conf
CCOC(=O)[C@]12CCC=C1N(Cc1ccco1)C(=O)[C@H](CC(=O)NCCc1ccccc1OC)C2,n,x,x,x,x,x,x
COc1ccccc1CNC(=O)CN(C)CC(=O)Nc1ccccc1Br,n,x,n,n,n,x,x
COc1ccc(/C=C(/NC(=O)c2ccccc2)C(=O)N2CCCC2)cc1,n,n,n,n,n,n,x
Cc1ccc(/C=N/n2nnnc2N)o1,42.5,n,n,n,n,n,n
Nc1c(N2CCOCC2)cc(Cl)c2nonc12,n,n,n,n,n,n,x
CC(=O)Nc1ccc(S(=O)(=O)N2CCSc3ccccc32)cc1,n,x,n,n,n,x,x
Cc1ccc(C(=O)N2C(=S)C(c3ccc(F)cc3)=NC23CCN(C)CC3)cc1,66.0,n,n,n,n,n,58.2
COc1ccc(-c2nnc(SC)nc2-c2ccc(OC)c([N+](=O)[O-])c2)cc1[N+](=O)[O-],49,n,n,n,n,x,n
COc1cc(C(=O)NC(C)CCn2cccn2)ccc1OC1CCN(C(C)=O)CC1 (stereo not given),n,n,n,n,n,n,x
CCOc1cc(CNc2ccc(Br)cc2)cc(Br)c1OCC(=O)NC(C)(C)C,n,n,n,n,n,n,x
COC(=O)c1cn[nH]c1NC(=S)Nc1ccccc1C,n,n,n,n,n,n,x
Cc1cc(=O)oc(C)c1C(=O)Nc1cccc2ccccc12,43,n,n,n,n,n,n
CCNC(=O)C1(C)CCCN1C(=O)c1cc(OC)c(OC)c(OC)c1 (stereo not given),n,x,x,x,x,x,x
CN1CCN(C(=O)c2ccc(-c3cccs3)s2)CC1,n,n,n,n,n,n,x
O=C(c1ccc(Cl)cc1)N1CCN(c2ccc([N+](=O)[O-])c(NCc3cccnc3)c2)CC1,45.8,n,n,n,n,n,n
OCCNCc1cc(Br)ccc1OCc1ccc(Cl)cc1Cl,41.6,n,x,x,x,n,n
CCOc1cc(CNc2ccc(OC)cc2)cc(Br)c1OCC(=O)NC(C)(C)C,47,n,n,n,n,n,n
CC(=O)OC1CCC2(C)C(=CCC3C2CCC2(C)C3CC3OC4(CCC(C)CN4)C(C)C32)C1 (stereo not given),50.9,n,n,n,n,n,n
O=[N+]([O-])c1ccc(N2CCN(S(=O)(=O)c3ccccc3)CC2)cc1NCc1cccnc1,49.9,n,n,n,n,n,n
CCN(CC)S(=O)(=O)c1ccc(N2CCN(c3cccc(OC)c3)CC2)c([N+](=O)[O-])c1,43,n,n,n,n,n,n
CC(OC(=O)c1ccc([N+](=O)[O-])o1)C(=O)Nc1nc(-c2ccc(F)c(F)c2)cs1 (stereo not given),n,x,n,n,n,x,x
O=C(c1ccccc1)c1ccccc1,61,x,n,n,n,x,n
COc1ccc(C2=NS(=O)(=O)N(C)C(C(=O)NCc3cccs3)=C2)cc1OC,n,n,n,n,n,n,x
CC1Cc2cc(/C(O)=C3/C(=O)C(=O)N(CCN4CCOCC4)C3c3ccc([N+](=O)[O-])cc3)ccc2O1 (stereo not given),n,n,n,n,n,n,x
Cc1nnc2n(-c3ccccc3)c(=O)c3ccccc3n12,41,n,n,n,n,x,n
SMILES,SENP8 block-1,Platelet DG rel,SENP6 block,SENP7 inh,SENP8 block-2,HSP90 refold inh,SENP8 conf
O=C(C1CCC(=O)N1Cc1ccccc1Cl)N1CCN(c2cccc(Cl)c2)CC1 (stereo not given),40.4,n,n,n,n,n,n
Cc1nc2ccccc2c(=O)n1/N=C/c1ccc([N+](=O)[O-])o1,x,n,n,n,n,n,x
Cc1c(C)c(C)c(C(=O)C2CCN(c3ccc([N+](=O)[O-])cn3)CC2)c(C)c1C,44.0,n,n,n,n,n,n
COc1ccc(NC(=O)C2CC(=O)N/C(=N/NC(=O)c3ccc(Cl)cc3)S2)cc1 (stereo not given),40,n,n,n,n,n,n
Cc1ccc(NC(=S)N/N=C/c2ccc([N+](=O)[O-])s2)cc1,40.3,n,n,n,n,n,53.0
C=CC(C)(O)CCC=C(C)C (stereo not given),40.6,x,n,n,n,x,n
COC(=O)c1sc(NC(=O)c2ccc([N+](=O)[O-])o2)c(C#N)c1C,42,n,n,n,n,n,n
CCN1CCN(C(=O)C(C)Nc2cc(Cl)c(OC)cc2OC)CC1 (stereo not given),44,n,n,n,n,n,n
CCOc1ccc(Br)cc1C1=NN(C(C)=O)C(c2ccc([N+](=O)[O-])s2)O1 (stereo not given),59.8,n,n,n,n,n,56.1
CCN(CC)c1ccc(/C=N/NC(=O)OC)c(O)c1,n,x,n,n,n,n,x
CCOC(=O)C1(C)C=C(Nc2ccc(O)cc2)C(=O)N1c1ccc(O)cc1 (stereo not given),61.2,n,n,n,n,n,n
COC(=O)c1ccc(NC(=O)CN(c2ccc(OC)cc2)S(C)(=O)=O)cc1,41.0,n,n,n,n,n,n
COc1ccc(-c2ccc(C(c3c(C)[nH][nH]c3=O)c3c(C)[nH][nH]c3=O)o2)c([N+](=O)[O-])c1,37.6,x,n,n,n,n,n
Cc1ccc(C(=O)Oc2oc(-c3ccccc3)nc2C=Nc2ccc(N(C)C)cc2)cc1,n,n,n,n,n,n,x
c1ccc(CNCCC(Cc2ccccc2)c2ccco2)cc1 (stereo not given),48.4,n,n,n,n,n,n
CC(=O)Nc1ccc(NC(=S)Nc2ccc(Br)cc2)cc1,n,n,n,n,n,n,x
CC(=O)NS(=O)(=O)c1ccc(NS(=O)(=O)c2ccccc2[N+](=O)[O-])cc1,n,n,n,n,n,n,x
COc1ccc(S(=O)(=O)N2CCSC2c2ccc(OC)c(OC)c2)cc1 (stereo not given),50.2,n,n,n,n,n,n
COc1ccccc1CNC(=O)CN(C)S(=O)(=O)c1ccc2c(c1)n(C)c(=O)c(=O)n2C,n,n,n,n,n,n,x
Nc1nonc1OCCN1CCN(c2ccc([N+](=O)[O-])c3cccnc23)CC1,47,n,n,n,n,n,n
CCc1nc(SCC(=O)N2CCCc3ccccc32)c2oc3ccccc3c2n1,46,n,n,n,n,n,n
C=Cn1ccnc1CC(O)c1ccc(OC)cc1 (stereo not given),43.6,n,n,n,n,x,n
COc1cc(NC(=O)c2cc3ccccc3o2)c(OC)cc1Br,n,n,n,n,n,n,x
Oc1ccc(Br)cc1-c1cc(-c2ccccc2Cl)[nH]n1,42,n,n,n,n,n,n
COC(=O)C1=C(C)N(C2CCCCC2)C(=O)C1,42,n,n,n,n,n,n
Oc1ccc(/C=N/Nc2ccc(C(F)(F)F)cn2)c(O)c1,n,n,n,n,n,n,x
Cc1nc(SCC(=O)O)c2oc3ccccc3c2n1,47,n,n,n,n,n,n
CCOc1ccc(OCCSc2nc3ccccc3o2)cc1,46.6,n,n,n,n,n,n
FC(F)(F)c1ccc2c(c1)[nH]c(=S)n2C1CC1,n,n,n,n,n,n,x
O=C(Nc1ccc([N+](=O)[O-])cc1)Nc1ccc(N2CCOCC2)c2nonc12,46,n,n,n,n,n,n

# Screening results: PubChem, several laboratories
